13 molecules from PubChem BioAssay (NCI) can be followed below.

About 83,000 compounds went through this panel and 20% of them were active in at least one assay; those are over-represented in the sample as a whole.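 Assay: single dose, 48 h. Readout: percent growth (0 = no net growth; negative = cell death). Active: <10.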 Unmarked numbers belong to inactive results. Activity calls are given as the source filed them.

Holding throughout (test): NCI-60 one-dose screen, 48 h (100 = growth as untreated, 0 = no growth, -100 = all killed)
Details in all cases: 10 µM unless noted

In test [1] the test system is HCT-15 colon.
Test [2] deals with HT29 colon.
Test [3] deals with SNB-75 CNS.
Test [4] concerns SNB-19 CNS.
Test [5] relates to U251 CNS.
Test [6] concerns PC-3 prostate.
Test [7] has as its system SK-MEL-5 melanoma.
Test [8] has as its system UACC-62 melanoma.
Test [9] concerns LOX IMVI melanoma.
Test [10] concerns SK-MEL-28 melanoma.
Test [11] deals with SK-MEL-2 melanoma.
Test [12] deals with EKVX NSCLC.
Test [13] has as its system SN12C renal.
Test [14] deals with UO-31 renal.
Test [15] concerns TK-10 renal.
The test system of test [16] is ACHN renal.
Test [17] deals with CAKI-1 renal.
Test [18] deals with A498 renal.
The test system of test [19] is CCRF-CEM leukemia.
The test system of test [20] is MOLT-4 leukemia.

Turning to `CCCC1OC(c2ccc(C(C)C)cc2)OCC1CC` (stereo unspecified), the growth in test [1] was 103%; in test [2], 97%; in [3], 87.6%; in [4], 106%; in test [5] it was 95.7%; in test [6] it was 78.7%. Moreover, the growth in test [7] is 104%; in test [8] it was 102%; in test [9], 97.7%; in test [10], 104%; in test [11], 98.4%; in test [12] it was 101%. The growth in [13] was 105%; in test [14], 101%; in test [15], 97.1%; in test [16], 99.5%; in [17], 90.9%; in test [18] it was 94.4%. Besides, the growth in test [19] is 95.9%; in test [20], 93.3%.
`O=S(=O)(NCCCNc1cc(-c2cn(-c3ccccc3)nc2-c2cccc(O)c2)ccn1)c1ccc(C(F)(F)F)cc1`: the growth in test [1] was 5.17% (active); in test [2] it was 2.83% (active); in test [3], 31.5%; in test [4], 51.4%; in test [5], 36.8%; in test [6] it was 13.7%. The growth in test [7] was 8.74% (active); in test [8] it was 27.4%; in test [9], 27.4%; in [10], 21.7%; in test [11], 72.7%; in test [12], 40.8%. The growth in test [13] was 50.1%; in test [14] it was 24.9%; in test [15] it was 77.7%; in test [16], 31.5%; in test [17], 34.7%; in test [18], 57.2%. Besides, the results for the growth in test [19] and in test [20] were 30.2% and 16%, respectively.
For `O=C1OC(c2ccccc2)=N/C1=C\c1ccc([N+](=O)[O-])cc1`, the growth in test [1] is 104%; in test [2], 98.8%; in [3], 84.8%; in [4], 107%; in test [5] it was 102%; in [6], 94.4%. Besides, the growth was 99.2% in test [7]; 95.5% in test [8]; 96.9% in test [9]; 102% in test [10]; 105% in test [11]; 99.9% in test [12]. The growth is 100% in test [13]; 91.7% in test [14]; 97.4% in test [15]; 102% in test [16]; 91.5% in [17]; 87.4% in [18]. Moreover, the growth is 114% in test [19] and 102% in [20].
On to `O=C1NC(Cc2c[nH]c3ccccc23)C(=O)N1Cc1ccc(Cl)cc1` (stereo unspecified), for which the growth in test [1] is 99.6%; in [2], 105%; in [3] it was 90.1%; in test [4] it was 103%; in test [5], 94.1%; in test [6], 90.5%. The growth in test [7] was 95%; in test [8] it was 86.1%; in [9], 89.1%; in [10], 109%; in test [11] it was 66.3%; in test [12], 103%. Also, the growth was 99.7% in test [13]; 76% in test [14]; 135% in test [15]; 95% in test [16]; 86.9% in test [17]; 78.9% in [18]. Also, the growth in [19] is 70.1%; in test [20], 85.4%.
As for `Cc1c(C2=NNC(c3ccc4c(c3)OCO4)C2)[n+]([O-])c2ccccc2[n+]1[O-]` (stereo unspecified), the growth in test [1] was 103%; in test [2], 110%; in [3], 88.9%; in test [4], 103%; in [5] it was 110%; in [6] it was 96%. Moreover, the growth in [7] is 97.9%; in test [8] it was 118%; in [9], 96.1%; in test [10] it was 113%; in test [11], 81.4%; in [12], 91.5%. Further, the growth in test [13] was 108%; in test [14] it was 84.6%; in test [15] it was 183%; in test [16] it was 108%; in test [17], 107%; in [18], 94.7%. Besides, the growth is 97.7% in test [19] and 105% in test [20].
For `N#CC1=C(N)n2nc(-c3ccncc3)nc2NC1c1cccc2ccccc12` (stereo unspecified), the growth is 90.4% in [1]; 97.8% in test [2]; 67.6% in test [3]; 92.8% in test [4]; 86.7% in test [5]; 76% in test [6]. Besides, the growth was 88.6% in test [7]; 72.4% in test [8]; 79% in [9]; 106% in test [10]; 96.3% in test [11]; 71.7% in test [12]. Further, the growth in test [13] is 96.6%; in test [14] it was 58.1%; in [15], 103%; in [16], 95.2%; in test [17] it was 69%; in [18], 89.8%. For the same molecule, the growth in test [19] was 87.7%; in test [20] it was 86.4%.
As to `Cc1oc2ncnc(Nc3ccccc3)c2c1C(=O)NCCO`, the growth in test [1] was 98.1%; in [2], 106%; in [3], 90.7%; in test [4], 93.9%; in test [5] it was 102%; in test [6], 107%. Also, the growth is 97.5% in [7]; 86.2% in [8]; 95.4% in [9]; 98.9% in test [10]; 113% in test [11]; 97.6% in test [12]. Besides, the growth was 93.2% in test [13]; 87.7% in test [14]; 122% in test [15]; 91.8% in test [16]; 90.8% in test [17]; 78.2% in test [18]. Besides, the growth in test [19] is 97.4%; in [20], -0.282% (active).
For the molecule `Cc1cc2c(C(C)C)c(O)c(O)c(C=NCCCCC(=O)O)c2c(O)c1-c1c(C)cc2c(C(C)C)c(O)c(O)c(C=NCCCCC(=O)O)c2c1O`, the growth in test [1] is 34.7%; in [2], 46.6%; in test [3], 62.1%; in test [4] it was 30.9%; in test [5] it was 24%; in test [6], 29.2%. Besides, the growth is 49.4% in test [7]; 59.2% in [8]; 43.4% in [9]; 64.2% in [10]; 43.6% in test [11]; 38.4% in test [12]. The growth in test [13] is 49.2%; in [14], 74.2%; in [15], 49%; in test [16], 62%; in [17], 73.1%; in test [18] it was 56.3%. For the same molecule, the results for the growth in test [19] and in test [20] were 29.8% and 34.9%, respectively.
In the case of `CCN1C(=O)N(CC)C2Nn3c(s/c(=C\c4cccc(F)c4)c3=O)=NC21` (stereo unspecified), the growth in test [1] was 56.6%; in test [2] it was 39.1%; in test [3], 6.29% (active); in test [4] it was 80.7%; in test [5] it was 73.2%; in test [6] it was 52.9%. Further, the growth in test [7] is 42.6%; in test [8], 67.7%; in [9] it was 69.7%; in test [10] it was 75.6%; in test [11], 85.3%; in test [12], 79%. Also, the growth was 79.6% in [13]; 65.1% in test [14]; 109% in test [15]; 66.7% in [16]; 48.9% in test [17]; 46.1% in test [18]. Further, the growth in test [20] was 94.9%.
Consider `Cc1cccc2cc(/C=C/C(=O)/C=C/c3ccc(Cl)cc3)c(=O)[nH]c12`, for which the growth in test [1] is 43.6%; in [2] it was 7.76% (active); in [3], 79.7%; in test [4], 49.5%; in [5] it was 10.6%; in [6], 33.8%. Further, the growth in [7] was 91.2%; in [8], 30.4%; in test [9], 4.24% (active); in test [10], 75.4%; in test [11], 91%; in [12] it was 62.5%. For the same molecule, the growth in [13] is 47.6%; in test [14] it was 69.7%; in test [15], 105%; in [16] it was 60.5%; in test [17], 91.1%; in [18], 63.1%. Besides, the growth in [19] is 14.7%; in test [20], 32.4%.
As for `CCN1C(=O)N(CC)C2C1NN=c1s/c(=C\c3cccc(F)c3)c(=O)n12` (stereo unspecified), the growth in [1] is 15.7%; in test [2] it was 10.4%; in [3] it was 6.61% (active); in test [4] it was 34.6%; in [5] it was 29.4%; in test [6], 24.7%. Besides, the growth in test [7] was -30.7% (active); in test [8], 33.3%; in test [9] it was 24.4%; in [10], 57.8%; in [11] it was 51.5%; in [12], 64.3%. Besides, the growth in test [13] was 31.5%; in test [14], 50.8%; in test [15] it was 61.8%; in [16], 29.1%; in test [17], 40.8%; in test [18], -15.3% (active). Also, the growth in test [20] is 19.1%.
As for `O=C(Nc1ccc(I)cc1)c1cc([N+](=O)[O-])ccc1O`, the growth is 36.7% in [1]; 48.7% in test [2]; 57% in test [3]; 35.4% in test [4]; 31.1% in test [5]; 15.3% in test [6]. Besides, the growth in test [7] is -0.402% (active); in [8], 0.385% (active); in test [9], 20.2%; in test [10], 16.4%; in [11], -0.392% (active); in test [12], 39.7%. The growth in test [13] is 34.3%; in test [14] it was 22.5%; in test [15], 40%; in test [16], 48.8%; in [17] it was 30.9%; in test [18], -27.9% (active). Also, the growth in test [20] is 18.8%.
On to `C#CCN1C(=O)/C(=c2\sc3n(c2=O)NC2C(N=3)N(CC)C(=O)N2CC)c2ccccc21` (stereo unspecified), for which the growth in test [1] is 43.8%; in test [2], 26.2%; in test [3], 14.2%; in test [4], 89.1%; in test [5] it was 94.4%; in test [6], 47.5%. Further, the growth is 53% in test [7]; 54.1% in test [8]; 60.3% in [9]; 57.3% in [10]; 91.3% in [11]; 69.7% in [12]. Further, the growth is 71% in test [13]; 47.9% in test [14]; 96.5% in [15]; 54.4% in test [16]; 30.1% in test [17]; 36.8% in [18]. In [20], the growth was 68.5%.
